The entries come from a sample that favours hits as a whole.
nsP2pro inh: blocks chikungunya virus nsP2 protease peptide cleavage | Potency, µM (top dose mostly 24.9 µM), most hits filed as inhibitors | FRET peptide cleavage, nsP2pro, fluorescence 1 h | actives 1.1% (n = 31,000); also: nearly all actives have a fitted effect of over 60% in size
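Purified recombinant nsP2pro (150 nM final) in 10 mM Tris-HCl pH 8.0 with 0.01% Tween 20 was preincubated 15 min at room temperature with compound (7 concentrations, up to 25 uM). FRET peptide 2 substrate (2.5 uM final) was then added; fluorescence was read after 1 h.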
nsP2 cell sec: inhibits CHIKV nsP2 protease in cells | shares compounds with nsP2pro inh | actives 10% (n = 450) | cell-based CHIKV nsP2 protease reporter assay | Potency, µM (highest dose often 51.1 µM), hits mostly inhibitors; also: nearly all actives have a fitted effect of over 70% in size
NSP2 full ctr: full-length CHIKV NSP2 protease inhibition, selectivity; shares compounds with nsP2pro inh; Full-length CHIKV NSP2 protease enzymatic counterscreen; Potency, µM (series often up to 50.7 µM), usual class: inhibitors; actives 39% (n = 410); AID 1964101; also: nearly all actives have a fitted effect of over 65% in size
Furin counter: human furin inhibition, counterscreen for nsP2pro inhibitors. shares compounds with nsP2pro inh. Recombinant human furin enzymatic counterscreen, fluorogenic substrate. Potency, µM (highest dose often 50.6 µM), hits mostly inhibitors. actives 6% (n = 410)
Target sequence (P09958 whole entry, looked up): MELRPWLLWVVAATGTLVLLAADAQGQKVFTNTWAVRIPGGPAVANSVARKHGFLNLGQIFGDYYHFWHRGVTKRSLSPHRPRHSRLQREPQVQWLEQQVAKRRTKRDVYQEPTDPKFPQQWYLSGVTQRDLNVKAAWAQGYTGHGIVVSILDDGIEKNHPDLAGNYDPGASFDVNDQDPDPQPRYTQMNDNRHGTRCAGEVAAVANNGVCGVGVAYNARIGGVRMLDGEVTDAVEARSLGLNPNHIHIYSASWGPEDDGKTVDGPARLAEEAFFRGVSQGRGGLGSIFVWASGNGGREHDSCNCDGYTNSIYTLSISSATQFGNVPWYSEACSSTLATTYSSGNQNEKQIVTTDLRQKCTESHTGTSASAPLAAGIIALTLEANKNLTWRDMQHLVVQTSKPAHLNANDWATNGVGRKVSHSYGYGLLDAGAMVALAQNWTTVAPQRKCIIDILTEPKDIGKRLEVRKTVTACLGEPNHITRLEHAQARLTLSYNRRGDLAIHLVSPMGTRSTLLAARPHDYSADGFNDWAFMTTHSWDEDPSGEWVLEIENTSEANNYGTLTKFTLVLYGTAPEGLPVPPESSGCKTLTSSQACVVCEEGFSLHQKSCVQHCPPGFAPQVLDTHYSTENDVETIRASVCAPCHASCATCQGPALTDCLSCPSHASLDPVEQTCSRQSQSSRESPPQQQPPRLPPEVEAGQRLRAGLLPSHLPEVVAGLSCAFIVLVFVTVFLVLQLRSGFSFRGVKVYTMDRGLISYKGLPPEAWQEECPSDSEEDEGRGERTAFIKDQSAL
nsP2 NS23 pep: blocks CHIKV nsP2 protease cleavage of endogenous NS2/3 peptide; AID 1964103; shares compounds with nsP2pro inh; Purified CHIKV nsP2 protease, endogenous NS2/3 peptide cleavage; actives 34% (n = 410); Potency, µM (top dose mostly 51 µM), most hits filed as inhibitors; also: nearly all actives have a fitted effect of over 55% in size
Papain cs: selectivity counter-screen for CHIKV nsP2 protease inhibitors: papain; shares compounds with nsP2pro inh; purified papain protease activity, enzymatic inhibition; Potency, µM (series often up to 51 µM), most hits filed as inhibitors; actives 5% (n = 410); AID 1964104
nsP2pro confirm: confirmation of CHIKV nsP2 protease inhibitors | CHIKV nsP2 protease enzymatic activity, qHTS | actives 43% (n = 410) | shares compounds with nsP2pro inh | AID 1964105 | Potency, µM (doses to about 25.5 µM), most hits filed as inhibitors; also: nearly all actives have a fitted effect of over 75% in size
HCV NS3 counter: selectivity counter-screen for CHIKV nsP2 protease inhibitors: HCV NS3/4A | shares compounds with nsP2pro inh | HCV NS3/4A protease biochemical counterscreen | Potency, µM (top dose mostly 50.9 µM), usual class: inhibitors | actives 20% (n = 410) | AID 1964106; also: nearly all actives have a fitted effect of over 55% in size
A number is an active result; 0 = inactive; ? = inconclusive; ! = not confirmed by another sample. Calls follow the shape of the full dose curve.

SMILES | nsP2pro inh | others
CC(C)CCC1(O)C(=O)C(C)(C)C(O[C@@H]2O[C@H](CO)[C@@H](O)[C@H](O)[C@H]2O)C(C)(C)C1O (stereo partly specified) | 0
COc1ccc([S+](=O)([O-])N2CCCN([S+](=O)([O-])c3ccc(OC)c(NC(C)=O)c3)CC2)cc1NC(C)=O | 0
CC(C)Nc1cccnc1N1CCN(C(=O)c2cc3cc(NS(C)(=O)=O)ccc3[nH]2)CC1 | 1.8µM! | nsP2 cell sec=0;NSP2 full ctr=?;Furin counter=0;nsP2 NS23 pep=?;Papain cs=0;nsP2pro confirm=?;HCV NS3 counter=0
COc1nc2ccc(Br)cc2cc1[C@@H](c1ccccc1)[C@@](O)(CCN(C)C)c1cccc2ccccc12 | 1.2µM | nsP2 cell sec=?;NSP2 full ctr=?;Furin counter=0;nsP2 NS23 pep=?;Papain cs=0;nsP2pro confirm=7.1µM;HCV NS3 counter=0
OCC1OC(Oc2cc(O)c3c(c2)OC(c2ccc(O)cc2)C(O)C3)C(O)C1O (stereo unspecified) | 0
CC[C@@]1(O)C[C@H](O[C@H]2C[C@H](N(C)C)[C@H](O[C@H]3C[C@H](O)[C@H](O[C@H]4CCC(=O)[C@H](C)O4)[C@H](C)O3)[C@H](C)O2)c2c(cc3c(c2O)C(=O)c2c(O)cccc2C3=O)[C@@H]1C(=O)OC | ? | nsP2 cell sec=0;NSP2 full ctr=?;Furin counter=0;nsP2 NS23 pep=?;Papain cs=0;nsP2pro confirm=?;HCV NS3 counter=0
CN1CC(=O)N(C2CCCCC2)Cc2c(NCCO)ncnc21 | 0
CC(=O)OCC(=O)C1(O)CCC2C3CCC4=CC(=O)CCC4(C)C3C(=O)CC21C (stereo unspecified) | 0
CC(O)C(CO)NC(=O)C1CSSCC(NC(=O)C(N)Cc2ccccc2)C(=O)NC(Cc2ccccc2)C(=O)NC(Cc2c[nH]c3ccccc23)C(=O)NC(CCCCN)C(=O)NC(C(C)O)C(=O)N1 (stereo unspecified) | 0
Oc1ccc(C(O)CNCCCCCCNCC(O)c2ccc(O)c(O)c2)cc1O (stereo unspecified) | ? | nsP2 cell sec=0;NSP2 full ctr=?;Furin counter=26µM;nsP2 NS23 pep=0;Papain cs=0;nsP2pro confirm=0;HCV NS3 counter=0
Cc1ccc(OCCn2c(CCNC(=O)c3ccccc3Br)nc3ccccc32)cc1 | 0
CCNC(=O)C1CCN(C(=O)C(C)(C)NC(=O)Nc2ccccc2Cl)CC1 | 0
CC(=O)c1ccc2c(c1)N(CCCN1CCN(CCO)CC1)c1ccccc1S2 | 0
CC1CCC(=O)CC(O)C(O)CC(=O)O1 (stereo unspecified) | ? | nsP2 cell sec=0;NSP2 full ctr=0;Furin counter=0;nsP2 NS23 pep=0;Papain cs=0;nsP2pro confirm=0;HCV NS3 counter=0
O=C(Nc1nc2ccccc2s1)c1ccc2c(c1)OCCN(CCC(F)(F)F)C2 | 0
Cc1ncc(CSSCc2cnc(C)c(O)c2CO)c(CO)c1O | 0
O=C(NC1CC1)[C@@H]1CN(CCCc2ccccc2)C[C@H]1CO | 0
Cc1nc(C2CCCN2Cc2ccc(-c3ccn[nH]3)o2)cs1 (stereo unspecified) | 8.9µM | nsP2 cell sec=0;NSP2 full ctr=?;Furin counter=0;nsP2 NS23 pep=?;Papain cs=0;nsP2pro confirm=?;HCV NS3 counter=?
Cn1nccc1CCC(=O)N1CCN(C(=O)C2CCC2)[C@@H]2CS(=O)(=O)C[C@@H]21 | 0
COC(=O)[C@@H](O)[C@H]1[C@@]2(C)CC3(O)[C@@H](C(=O)[C@H]2O)[C@]24O[C@]25CC(=O)O[C@@H](c2ccoc2)[C@]5(C)CCC4[C@]13C (stereo partly specified) | 0
CCCS(=O)(=O)NC1CC(N(C)c2ncnc3[nH]ccc23)C1 (stereo unspecified) | 0
Oc1cc(O)c2c(c1)O[C@H](c1ccc(O)c(O)c1)[C@H](O)C2 | 0
N/C(=N\c1nnc(-c2ccncc2)s1)Nc1ccc(F)c(C(F)(F)F)c1 | 0
C/C=C/C=C/C(=O)OC1CC/C=C/C(O)C(O)C(CCC)OC1=O (stereo unspecified) | ? | nsP2 cell sec=0;NSP2 full ctr=0;Furin counter=0;nsP2 NS23 pep=0;Papain cs=?;nsP2pro confirm=0;HCV NS3 counter=0
COc1ccc(CCNC(=O)CCn2c(=O)c3ccccc3n(CC(=O)Nc3cc(Cl)ccc3C)c2=O)cc1OC | 0
SMILES | nsP2pro inh | others
CC(C)c1c(-c2cnn(C(C)(C)C)c2)nc2c(C#N)c[nH]n2c1=O | 0
O=[N+]([O-])c1ccc(S(=O)(=O)c2ccc(Cl)cc2)nc1 | 0.32µM | nsP2 cell sec=2.1µM;NSP2 full ctr=0.73µM;Furin counter=16µM;nsP2 NS23 pep=1.8µM;Papain cs=0;nsP2pro confirm=0.45µM;HCV NS3 counter=5.2µM
Cc1ccnc(NC(=S)N2CCc3cccc(C(F)(F)F)c3C2)c1 | 0
C=C1[C@@H](C)[C@H]2[C@H](Cc3ccccc3)NC(=O)[C@]23OC(=O)/C=C/C(=O)CCC[C@@H](C)C/C=C/[C@H]3[C@@H]1O | 2.48µM | nsP2 cell sec=0.708µM;NSP2 full ctr=7.3µM;Furin counter=0;nsP2 NS23 pep=8.19µM;Papain cs=0;nsP2pro confirm=1.13µM;HCV NS3 counter=0.366µM
CC(C)CC(=O)N1[C@@H](c2ccco2)[C@@H](C(=O)O)C[C@]12CCCCNC2=O | ? | nsP2 cell sec=0
COc1ccccc1NC(=O)c1c(NCc2ccc(OC)c(OC)c2OC)sc2c1CCC2 | 0
C[C@H]1[C@H](O)O[C@@H]2O[C@@]3(C)CC[C@H]4[C@H](C)CC[C@@H]1[C@@]24OO3 | 0
Cn1cc(-c2ccc3c(n2)CN(Cc2ccc(F)cc2)C(=O)CO3)cn1 | 0
Cc1c(C(=O)NCc2cccc(F)c2)oc2c1-c1[nH]ncc1CC2 | 0
CCOc1ccc(/C=C(\C#N)C(=O)Nc2sc3c(c2C(=O)OC)C(C(=O)OC)CC3)cc1OC (stereo unspecified) | 0.85µM | nsP2 cell sec=0;NSP2 full ctr=?;Furin counter=0;nsP2 NS23 pep=5.8µM;Papain cs=0;nsP2pro confirm=4µM;HCV NS3 counter=0
O=C(N[C@H](CO)[C@H](O)c1ccc([N+](=O)[O-])cc1)C(Cl)Cl | 0
CCOC(=O)c1cnn(-c2ccc(NC(=O)C(Cl)=C(Cl)Cl)cc2)c1C(F)(F)F | 0
Fc1ccc2nc(CCC#Cc3ccccn3)cn2c1 | ? | nsP2 cell sec=0;NSP2 full ctr=0;Furin counter=0;nsP2 NS23 pep=0;Papain cs=0;nsP2pro confirm=0;HCV NS3 counter=0
CC(C)(C)OC(=O)N1CCN(c2cccc(NCc3ccc(-c4ccc(C#N)cc4)o3)c2)CC1 | 0
CS(=O)(=O)c1ccc([C@@H](C[C@H]2CCC(=O)C2)C(=O)Nc2cnccn2)cc1Cl | 0
Cc1ccc(C(c2sc3nc(-c4ccco4)nn3c2O)N2CCOCC2)cc1 (stereo unspecified) | ? | nsP2 cell sec=0;NSP2 full ctr=0;Furin counter=0;nsP2 NS23 pep=0;Papain cs=0;nsP2pro confirm=0;HCV NS3 counter=0
CC1=C(C(=O)Nc2ccon2)C(c2nn(C)cc2Cl)N=C(Nc2nc3ccccc3o2)N1 (stereo unspecified) | 0
Cc1cccc(-c2cccc(CN3CCC(N[S+](=O)([O-])c4c(C)noc4C)CC3)c2)c1 | 0
Cc1cc(C)nc(NC(=S)N2CCN(c3ccc(F)c(F)c3F)CC2)c1 | 0
C=C1[C@@H](C)C2[C@H](Cc3ccccc3)NC(=O)[C@@]23C(/C=C/C[C@H](C)C[C@@](C)(O)/C=C/[C@@H]3OC(C)=O)[C@@H]1O (stereo partly specified) | 0
CCC(=O)NC(c1ccc(C)cc1)c1cc([N+](=O)[O-])c2cccnc2c1O (stereo unspecified) | 0
CCCCC[C@@H](O)CC[C@H]1[C@@H]2Cc3cccc(OCC(=O)O)c3C[C@@H]2C[C@@H]1O | 0
O=C(Nc1ccc(F)cc1)c1cc(-c2ccc[nH]2)n[nH]1 | 10µM
Cc1cc(-c2nnc3n2CCCCC3)c(C)n1-c1ccc(C#N)cc1 | 0
Fc1cc(Nc2nc(-c3ccncc3)nc3ccccc23)ccc1-c1cn[nH]c1 | 0

Assay outcomes (PubChem)
